Source: PubChem BioAssay
Rows were chosen to be rich in hits. Some 9.2% of all compounds tested hit in one or more screens of this group.
HPGD block: inhibitors of human 15-hydroxyprostaglandin dehydrogenase (HPGD); purified HPGD, NADH fluorescence kinetic, PGE2 substrate; AID 894; P15428; hit rate 4.3% among 150,000; Potency, µM, usual class: inhibitors
Target sequence (P15428 whole entry, looked up): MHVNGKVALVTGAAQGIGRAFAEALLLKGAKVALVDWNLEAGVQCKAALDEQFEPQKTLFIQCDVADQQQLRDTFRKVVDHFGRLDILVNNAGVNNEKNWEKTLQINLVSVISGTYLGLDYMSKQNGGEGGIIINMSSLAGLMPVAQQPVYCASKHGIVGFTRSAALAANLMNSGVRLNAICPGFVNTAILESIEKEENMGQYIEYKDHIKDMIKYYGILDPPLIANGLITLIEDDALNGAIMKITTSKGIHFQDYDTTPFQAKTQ
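NADH formation kinetics: reaction with 30 uM PGE2 and 1 mM NAD+ (final), 20 nM enzyme, Tris-HCl pH 8 with Tween 20, after 15 min compound preincubation at room temperature. Fluorescence change, last versus first of five reads.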
HTT ATP protect: protects HTT-Q103 PC12 cells, measured by ATP; hit rate 0.14% among 230,000; Potency, µM (doses to about 56.4 µM), most hits filed as activators; PC12 HTT-Q103 induced, cytoprotection, ATP luminescence, 40 h; active = well fitted curve in the direction sought with a large enough effect; inconclusive = small, poorly fitted or top-dose-only effect, or another doubt; inactive = no such curve, though single readings can be large; an effect the other way counts as inactive or inconclusive; note: nearly all actives have a fitted effect of over 45% in size
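Cells were plated at 1500 per well in phenol red-free DMEM with 5% equine and 5% calf serum. Tebufenozide (100 nM final) and compounds were added, then ATPlite reagent, and luminescence was read.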
ALDH1A1 block: ALDH1A1 (human) enzyme inhibition; P00352; Purified ALDH1A1, NADH fluorescence, propionaldehyde substrate; Potency, µM (doses to about 75.3 µM), actives largely listed as inhibitors; hit rate 7.3% among 220,000; AID 1030
Target sequence (P00352 whole entry, looked up): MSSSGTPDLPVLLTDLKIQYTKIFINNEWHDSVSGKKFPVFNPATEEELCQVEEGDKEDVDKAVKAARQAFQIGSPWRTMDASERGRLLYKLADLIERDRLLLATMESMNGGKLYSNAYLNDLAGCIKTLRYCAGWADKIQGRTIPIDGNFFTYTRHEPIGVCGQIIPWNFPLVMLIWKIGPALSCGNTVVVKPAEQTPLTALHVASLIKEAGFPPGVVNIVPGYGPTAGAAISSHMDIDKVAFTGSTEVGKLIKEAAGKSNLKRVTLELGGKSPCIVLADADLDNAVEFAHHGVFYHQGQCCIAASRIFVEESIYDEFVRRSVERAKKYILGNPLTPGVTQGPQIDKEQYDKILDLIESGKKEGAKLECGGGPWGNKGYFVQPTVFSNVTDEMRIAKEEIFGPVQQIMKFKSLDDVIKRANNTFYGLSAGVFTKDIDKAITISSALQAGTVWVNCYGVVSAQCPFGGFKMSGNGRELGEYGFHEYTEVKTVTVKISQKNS
Lamin A splicing: changes lamin A minigene splicing in HeLa cells. AID 1487. hit rate 0.01% among 200,000. Potency, µM (top dose mostly 46.1 µM), most hits filed as inhibitors. HeLa LMNA splicing GFP/RFP minigene ratio, 48 h; active = well fitted inhibition curve with a large enough effect in the signal ratio, with a control signal flat, not every such curve was filed as active; inconclusive = small, poorly fitted or top-dose-only effect, or effect the other way, or a change in a side signal; the % refers to the signal ratio
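S3 HeLa cells stably expressing lamin A-EGFP splicing minigene plus DsRed2, 600 cells/well, 48 h compound exposure at 37C. Laser-scanning cytometry; analysed as GFP (500-530 nm)/RFP (575-640 nm) total intensity ratio; 0.5% DMSO vehicle.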
HTT aggregate: inhibitors of mutant huntingtin aggregate formation in PC12 cells | hit rate 1.1% among 220,000 | Potency, µM (series often up to 46.1 µM), usual class: inhibitors | AID 1688 | PC12 HttQ103-GFP aggregates, Acumen cytometry, 40 h; active = well fitted curve in the direction sought with a large enough effect; inconclusive = small, poorly fitted or top-dose-only effect, or another doubt; inactive = no such curve, though single readings can be large; an effect the other way counts as inactive or inconclusive; note: nearly all actives have a fitted effect of over 60% in size
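Aggregates are detected as GFP objects 1–25 µm with signal 6 STDEV over background in lysates of induced PC12 cells. These carry Huntingtin exon 1 with 103 glutamines fused to GFP under an ecdysone promoter; compounds titrated.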
JMJD2E inh: blocks human JMJD2E demethylase activity; JMJD2E catalytic domain, FDH-coupled NADH fluorescence (FDH is formaldehyde dehydrogenase); AID 2147; hit rate 1.6% among 230,000; Potency, µM (series often up to 57.1 µM), most hits filed as inhibitors; note: nearly all actives have a fitted effect of over 50% in size
A number is an active result; - = inactive; ? = inconclusive; . = no result shown; ! = a repeat was not active; [ ] = another dose, or the depositor's remark. Unless noted, calls come from the whole dose curve; as a rule, active = well fitted inhibition curve with a large enough effect (not every such curve was filed as active); inconclusive = small, poorly fitted or top-dose-only effect, or another doubt; inactive = no such curve, though single readings can be large or run the other way.

SMILES	HPGD block	HTT ATP protect	ALDH1A1 block	Lamin A splicing	HTT aggregate	JMJD2E inh
CC(C)(C)c1cc(O)ccc1O	-	31.6µM!	3.55µM	?	?	.
CCN(CC)C(=O)c1ccc2c(c1)C1C(Cl)C(Sc3ccccc3[N+](=O)[O-])CC1C(C(=O)O)N2 (stereo unspecified)	.	-[10 µM]	25.1µM	.	-[9.22 µM]	?
CC1=NN(c2ccccc2)C(=O)/C1=C/c1c(O)[nH]c(=S)[nH]c1=O	20µM	-	?	-	-	-
COc1ccc(/C=C2/C(=O)NC(=O)N(c3ccc(C)c(C)c3)C2=O)cc1CN1C(=O)c2ccccc2C1=O	10µM	-[10 µM]	7.94µM	-	-	-
Cc1ccc(N2C(=O)NC(=O)/C(=C\c3cnc(-c4ccccc4)nc3)C2=O)cc1	?	-[10 µM]	8.91µM	-	-	3.16µM
COc1ccc(OCC(=O)N2CCN(Cc3c[nH]c4ccccc34)CC2)cc1	-	-[10 µM]	-	?	11.2µM	-
O=c1[nH]c(=O)n(Cc2ccco2)c(O)c1C=NCc1ccco1	28.2µM	-	10µM	?	-	-
O=C(N/N=C/c1c(O)n(Cc2ccco2)c(=O)[nH]c1=O)c1ccccc1O	.	-[10 µM]	.	.	-[9.22 µM]	?
O=C(O)Cn1cc(/C=C2\C(=O)NC(=O)N(Cc3ccco3)C2=O)c2ccccc21	.	-[10 µM]	8.91µM	-	-	?
Cc1ccccc1CN1CCN(C(=O)Cc2ccccc2)CC1	.	.	-	-	.	?
CSc1ncc(/C=C2/C(=O)NC(=O)N(c3ccc(C)cc3)C2=O)cn1	.	-	?	-	-	?
c1ccc2cc3c(cc2c1)-c1cccc2cccc-3c12	-	-	?	.	.	.
O=C(O)CBr	-	-	-	.	.	.
Clc1cccc(C(Cl)(Cl)Cl)n1	-	-	-	.	.	.
O=Cc1cn(Cc2ccc(F)cc2)c2ccccc12	.	-	0.126µM	-	?	-
Nc1c(Br)cc([N+](=O)[O-])cc1[N+](=O)[O-]	-	-	25.1µM	.	.	.
O=c1[nH]c(=O)n(Cc2ccccc2)c(O)c1C=Nc1ccc(CN2CCOCC2)cc1	.	-	14.1µM	-	-	?
O=C(O)c1cccc2c1NC(c1cccc([N+](=O)[O-])c1)C1CC(Sc3ccccc3[N+](=O)[O-])C(Cl)C21 (stereo unspecified)	.	.	3.55µM	-	.	?
Cc1ccccc1O	-	-	-	.	.	.
Cn1c(O)c(/C=C/C=Nc2ccccc2)c(=O)n(C)c1=S	.	-[10 µM]	12.6µM	-	-	-
CC(C)c1nccn1Cc1ccc(Cl)cc1Cl	-	-[10 µM]	-[13.5 µM]	.	.	.
Cc1cc(/C=C2/C(=O)NC(=O)N(Cc3ccco3)C2=O)c(C)n1-c1ccccc1O	.	-[10 µM]	.	.	-[9.22 µM]	31.6µM
CC1=C2C(=O)[C@@H]3[C@@H](CC=C4C[C@@H](O)CC[C@@]43C)[C@H]2CC[C@@]12O[C@H]1C[C@H](C)CN[C@H]1[C@@H]2C	-	-[10 µM]	-[13.5 µM]	.	.	.
Cn1cccc1CN1CCN(C(=O)COc2ccccc2)CC1	-	-	-	-	-	-
Cc1cccc(N2C(=O)/C(=C/c3ccc(N4CCN(C)CC4)o3)C(=O)NC2=S)c1C	-	.	14.1µM	-	-	-
SMILES	HPGD block	HTT ATP protect	ALDH1A1 block	Lamin A splicing	HTT aggregate	JMJD2E inh
O=C(O)Cn1cc(C(=O)c2ccccc2)c2ccccc21	-	-	-	-	-	-
C=CCn1c(O)c(C=NCCN2CCNCC2)c(=O)[nH]c1=O	-	-	?	-	-[9.22 µM]	-
Cc1ccc(N)cc1[N+](=O)[O-]	-	-	?	.	.	.
CC(C)C1C(=O)N2CCC[C@H]2[C@]2(O)O[C@](NC(=O)[C@@H]3C=C4c5cccc6[nH]cc(c56)C[C@H]4N(C)C3)(C(C)C)C(=O)N12 (stereo partly specified)	.	-	?	.	.	.
C=CCN1CCc2cccc3c2[C@@H]1Cc1ccc(O)c(O)c1-3	.	-[1.9 µM]	.	.	.	.
CN1CCc2cc3c(cc2[C@@H]1[C@H]1OC(=O)c2c1ccc1c2OCO1)OCO3	.	-	.	.	.	.
Cc1ccc2c(c1Cl)NC(C(=O)O)C1CC(Sc3ccccc3[N+](=O)[O-])C(Cl)C21 (stereo unspecified)	.	-[10 µM]	.	.	-[9.22 µM]	-
Clc1ccc2c(c1)C(c1ccccc1Cl)=NCc1nnc(N3CCN(CCOc4ccccc4)CC3)n1-2	-	.	10µM	?	?	-
C=CC(N)=O	-	?	-	.	.	.
CCOc1ccc(N2C(=O)NC(=O)/C(=C/c3cnc(SC)nc3)C2=O)cc1	.	-	?	-	-	35.5µM
CC1CN=C(Nc2ccccc2)S1 (stereo unspecified)	8.91µM	-[10 µM]	-	-	-	-
CC1=NN(c2ccccc2)C(=O)/C1=C/c1c(O)[nH]c(=O)[nH]c1=O	.	.	?	.	-	-
C[C@@H]1O[C@H](O[C@H]2C[C@@H](O)[C@@]3(CO)[C@H]4[C@@H](O)C[C@]5(C)[C@@H](C6=CC(=O)OC6)CC[C@]5(O)[C@H]4CC[C@]3(O)C2)[C@@H](O)[C@H](O)[C@@H]1O	-	?	-	?	.	-
Oc1cccc[c]1[Hg][Cl]	.	-	.	.	8.91µM	.
COC(=O)[C@@H]1C[C@@H]1[C@@H](NP(=O)(c1ccccc1)c1ccccc1)c1ccccc1	.	-	.	.	.	.
CCC(C)N1C(=O)/C(=C/c2ccc3c(c2)CCN3CCCCl)C(=O)NC1=S (stereo unspecified)	25.1µM	-[10 µM]	0.224µM	?	-	-
CCCCC(=O)N/N=C/c1c(O)n(Cc2ccco2)c(=O)[nH]c1=O	-	-[10 µM]	-	-	-	25.1µM
CCOC(=O)c1c(-n2c(C)cc(C=C3C(=O)NC(=O)NC3=O)c2C)sc2c1CCCC2	-	-	-	?	?	-
O=c1[nH]c(=O)n(Cc2ccccc2)c(O)c1C=NCCN1CCNCC1	22.4µM	-[10 µM]	15.8µM	-	-	-
CCCCOC(=O)c1ccccc1C(=O)OCc1ccccc1	-	-	?	.	.	.
COc1cc(CC2(CCc3ccncc3)C(=O)NC(=O)NC2=O)cc(OC)c1OC	.	-[10 µM]	-	-	-[9.22 µM]	-
C[C@@H](Cc1ccc(Cl)cc1Cl)NO	-	-[10 µM]	-[13.5 µM]	.	.	.
ClC=CCl	-	-	-	.	.	.
c1ccc(CC(NCc2ccco2)c2ccccc2)cc1 (stereo unspecified)	.	-	-	-[9.22 µM]	-	-
COC(=O)[C@H]1C(=O)[C@H](C(=O)OC)[C@@H]2CC[C@H]1N2C	-	-[10 µM]	-[13.5 µM]	.	.	.
SMILES	HPGD block	HTT ATP protect	ALDH1A1 block	Lamin A splicing	HTT aggregate	JMJD2E inh
C[C@H](N)[C@H](O)c1ccc(O)c(O)c1	-	-	-	?	.	4.47µM
O=C(COc1ccccc1)N1CCN(Cc2c[nH]c3ccccc23)CC1	-	-	-	?	15.8µM	-
O=[N+]([O-])/C=C/c1ccccc1	-	-	-	.	.	.
COc1cc2ccccc2c2cc([N+](=O)[O-])oc12	-	-[10 µM]	-[13.5 µM]	.	.	.
Fc1ccccc1N1CCN(Cc2c(F)cccc2F)CC1	-	-[0.074 µM]	?	-	-	20µM
CC(N)[C@H](O)c1ccc(O)c(O)c1 (stereo partly specified)	-	.	-	?	.	5.62µM
Cn1cccc1/C=C1/C(=O)NC(=S)N(Cc2ccc(F)cc2)C1=O	.	-[10 µM]	.	.	-[9.22 µM]	-
Cc1nnc2n1-c1ccc(Cl)cc1C(c1ccccc1)=NC2	15.8µM	?	-	?	-	-
O=c1[nH]c(=O)n(CCC2=CCCCC2)c(O)c1C=NCCN1CCNCC1	-	-[0.074 µM]	14.1µM	-	-	-
[O-]/[N+](=N\O)c1ccccc1	12.6µM	-	10µM	.	.	.
